Measured values published in PubChem BioAssay (NCI).
The panel holds about 83,000 compounds, 20% with a hit somewhere; the sample as a whole holds those more often.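 A percent growth of 40 corresponds to 60% growth inhibition; 0 means no net growth; -100 means all cells died. Active threshold: below 10.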 Active and inactive are the calls of the source.

How the values were obtained:
Assay in all cases: NCI-60 one-dose screen, 48 h (100 = growth as untreated, 0 = no growth, -100 = all killed)
Conditions in all cases: 10 µM unless noted
HT29 colon = tested on: HT29 colon
SNB-75 CNS = tested on: SNB-75 CNS
SNB-19 CNS = tested on: SNB-19 CNS
U251 CNS = tested on: U251 CNS
PC-3 prostate = tested on: PC-3 prostate
SK-MEL-5 melanoma = tested on: SK-MEL-5 melanoma
UACC-62 melanoma = tested on: UACC-62 melanoma
LOX IMVI melanoma = tested on: LOX IMVI melanoma
SK-MEL-28 melanoma = tested on: SK-MEL-28 melanoma
SK-MEL-2 melanoma = tested on: SK-MEL-2 melanoma
SN12C renal = tested on: SN12C renal
UO-31 renal = tested on: UO-31 renal
TK-10 renal = tested on: TK-10 renal
ACHN renal = tested on: ACHN renal
CAKI-1 renal = tested on: CAKI-1 renal
CCRF-CEM leukemia = tested on: CCRF-CEM leukemia
MOLT-4 leukemia = tested on: MOLT-4 leukemia
EKVX NSCLC = tested on: EKVX NSCLC

Measured: growth

O=C(/C=C(/C=C/c1coc2ccccc12)OB(F)F)/C=C/c1coc2ccccc12
inactive: HT29 colon 100% | SNB-75 CNS 98% | SNB-19 CNS 89.1% | U251 CNS 84.6% | PC-3 prostate 86.2% | SK-MEL-5 melanoma 105% | UACC-62 melanoma 88.9% | LOX IMVI melanoma 84.9% | SK-MEL-28 melanoma 101% | SK-MEL-2 melanoma 91.6% | SN12C renal 97.4% | UO-31 renal 87.7% | TK-10 renal 117% | ACHN renal 101% | CAKI-1 renal 105% | CCRF-CEM leukemia 72.6% | MOLT-4 leukemia 85.5%

O=C(c1nc2ccccc2[nH]1)C1C(c2ccc(Br)cc2)C2CC3CCCC[C@H]3N2[C@@]12C(=O)Nc1cc(Cl)ccc12 (some centres undefined)
inactive: HT29 colon 27.9% | SNB-75 CNS 49.1% | SNB-19 CNS 49.8% | U251 CNS 43.9% | PC-3 prostate 28.4% | SK-MEL-5 melanoma 51% | UACC-62 melanoma 58% | LOX IMVI melanoma 30% | SK-MEL-28 melanoma 62.4% | SK-MEL-2 melanoma 73.3% | EKVX NSCLC 37% | UO-31 renal 20.6% | ACHN renal 29.9% | CAKI-1 renal 17.7% | CCRF-CEM leukemia 32%
active: MOLT-4 leukemia 6.93%

O=C1Nc2cc(-c3ccc(NS(=O)(=O)c4ccccc4)cc3)ccc2/C1=C/c1ccc[nH]1
inactive: HT29 colon 84.2% | SNB-75 CNS 98.5% | SNB-19 CNS 98.1% | U251 CNS 97.9% | PC-3 prostate 82.5% | SK-MEL-5 melanoma 91.2% | UACC-62 melanoma 89.3% | LOX IMVI melanoma 69.3% | SK-MEL-28 melanoma 108% | SK-MEL-2 melanoma 112% | EKVX NSCLC 28.9% | SN12C renal 96.2% | UO-31 renal 69.2% | TK-10 renal 68.9% | ACHN renal 88.5% | CAKI-1 renal 82.9% | CCRF-CEM leukemia 63.9% | MOLT-4 leukemia 73.1%

C#CCNC(=O)[C@H](Cc1ccccc1)NC(=O)[C@]12CC[C@@H](C(=C)C)[C@@H]1[C@H]1CC[C@@H]3[C@@]4(C)CCC(=O)C(C)(C)[C@@H]4CC[C@@]3(C)[C@]1(C)CC2
inactive: HT29 colon 52.9% | SNB-75 CNS 99.2% | SNB-19 CNS 82.6% | U251 CNS 69.1% | PC-3 prostate 33% | SK-MEL-5 melanoma 78.2% | UACC-62 melanoma 59.5% | LOX IMVI melanoma 75.4% | SK-MEL-28 melanoma 98.1% | SK-MEL-2 melanoma 86.8% | EKVX NSCLC 79% | SN12C renal 76% | UO-31 renal 54% | TK-10 renal 65.3% | ACHN renal 75.7% | CAKI-1 renal 55.4% | CCRF-CEM leukemia 65.1% | MOLT-4 leukemia 46.3%
